Experimental data from PubChem BioAssay (Tox21).
Results filed as inconclusive are left out. The source made the active and inactive calls. Calls come from the whole dose curve.

Assay: qHTS assay for small molecules that induce genotoxicity in human embryonic kidney cells expressing luciferase-tagged ATAD5 - cell viability (AID 651634); note: nearly all actives have a fitted effect of over 25% in size
Conditions: HEK293T ATAD5-luc cells viability, CellTiter-Fluor, 15.5 h; series mostly up to 83.3 µM; activity, negative = cytotoxicity: at the top concentration
Text: National Center for Advancing Translational Sciences [NCATS]
NIH Chemical Genomics Center [NCGC]
U.S. Environmental Protection Agency [EPA]
National Institutes of Environmental Health Sciences [NIEHS]
National Toxicology Program [NTP]
U.S. Food and Drug Administration [FDA]
Enhanced Level of Genome Instability Gene 1 (ELG1; human ATAD5) protein levels increase in response to various types of DNA damage. Using a luciferase reporter-gene tagged with ElG1, a cell-based assay [developed by Kyungjae Myung, NHGRI, NIH] was used to measure the induction of ATAD5 in human embryonic kidney cells (HEK293T). So, increase in luciferase activity can be used to identify the compounds that cause genetic stress. In addition to genotoxicity, these cells were also used to test for cytotoxicity by measuring the protease activity within live cells.
Tox21 Assay Protocol Summary:
For cytotoxicity screening, 2,000 cells in 5 uL/well were dispensed into white, solid-bottom 1536-well plates using a Multidrop Combi (Thermo Scientific) dispenser. Following transfer of 23 nL compound or DMSO vehicle by a pin tool, the plates were incubated 15.5 hr at 37C and 5% CO2. 1 ul CellTiter-Fluor reagent (Promega, Madison, WI) was then added to each plate and following 30 min incubation at 37C, fluorescence intensity was quantified on a ViewLux CCD-based plate reader.
% is set by controls: 0 for no effect and ±100 for the full control effect.

SMILES	activity, negative = cytotoxicity	Potency
CC(C)CCCO	25.1% (inactive)	–
CN1[C@@H]2CC[C@H]1CC(OC(=O)C(O)c1ccccc1)C2 (stereo not given in full)	–	inactive
CC(C)NNC(=O)c1ccncc1	11.3% (inactive)	–
Cc1ncc(COP(=O)(O)O)c(C=O)c1O	6.97% (inactive)	–
CC[N+](CC)(CC)CCOc1cccc(OCC[N+](CC)(CC)CC)c1OCC[N+](CC)(CC)CC	-24% (inactive)	–
CCOc1ccccc1OCC	11.2% (inactive)	–
CC1=C(C/C=C(\C)CCC[C@H](C)CCC[C@H](C)CCCC(C)C)C(=O)c2ccccc2C1=O	-2.32% (inactive)	–
Nc1ccn([C@@H]2O[C@H](CO)[C@@H](O)C2O)c(=O)n1 (stereo not given in full)	–	inactive
NS(=O)(=O)Cc1noc2ccccc12	3.55% (inactive)	–
COc1cc(C)nc(-n2nc(C)cc2OC)n1	-10.2% [at 39.1 µM] (inactive)	–
C=CN1CCCCCC1=O	15.2% (inactive)	–
CN(C)CCN(C)CCN(C)C	11.8% (inactive)	–
CCCCOCCOC(=O)COc1cc(Cl)c(Cl)cc1Cl	16.3% (inactive)	–
C[C@@H]1CCC[C@H](C)N1	-15% [at 39.1 µM] (inactive)	–
CC(=O)Oc1cccc(C)c1	-12.2% (inactive)	–
CCN[C@@H]1C[C@H](N)[C@@H](OC2OC(CN)=CCC2N)[C@H](O)[C@H]1O[C@H]1OC[C@](C)(O)[C@H](NC)[C@H]1O (stereo not given in full)	7.26% (inactive)	–
CNCCO	9.58% (inactive)	–
CC(C)C1CCC(O)CC1 (stereo not given)	6.94% (inactive)	–
COc1cc(C(=O)OC(COCCC(C)C)CN2CCOCC2)cc(OC)c1OC (stereo not given)	10.9% (inactive)	–
CCCc1ncc(C[n+]2ccccc2C)c(N)n1	22.7% [at 39.1 µM] (inactive)	–

SMILES	activity, negative = cytotoxicity	Potency
C=COCC1CCC(COC=C)CC1 (stereo not given)	-4.85% (inactive)	–
CCN[C@H]1C[C@H](C)S(=O)(=O)c2sc(S(N)(=O)=O)cc21	12.3% (inactive)	–
CC(C(=O)O)c1cccc(Oc2ccccc2)c1 (stereo not given)	13.9% [at 39.1 µM] (inactive)	–
Cc1ccc(-c2ncc(Cl)cc2-c2ccc(S(C)(=O)=O)cc2)cn1	18% (inactive)	–
CC(C)c1ccc2ncccc2c1	11.4% (inactive)	–
COC(=O)Nc1ccc(Cl)c(Cl)c1	15% (inactive)	–
CCOC(=O)COc1cc(-n2ncc(C(F)(F)F)c(C)c2=O)c(F)cc1Cl	12.1% (inactive)	–
COc1cc(-c2ccc(=O)[nH]n2)ccc1OC(F)F	29.4% (inactive)	–
C[C@H]1C[C@H]2[C@@H]3CCC4=CC(=O)C=C[C@]4(C)[C@H]3C(=O)C[C@]2(C)[C@@]1(O)C(=O)CO	11.7% (inactive)	–
CCCCOCCOC(=O)CCCCCCCCC(=O)OCCOCCCC	-6.68% (inactive)	–
COc1ccc2cc1Oc1cc3c(cc1OC)CC[N+](C)(C)[C@H]3Cc1ccc(cc1)Oc1c(OC)c(OC)cc3c1[C@@H](C2)[N+](C)(C)CC3	10.6% (inactive)	–
CCN1CCOCC1	6.01% (inactive)	–
CN(C)C(=O)Oc1ccc[n+](C)c1	-2.78% (inactive)	–
CCNS(=O)(=O)c1ccc(C)cc1	21.7% [at 95.3 µM] (inactive)	–
CC(C)(C)C(=O)Oc1ccc(S(=O)(=O)Nc2ccccc2C(=O)NCC(=O)O)cc1	6.68% (inactive)	–
c1ccc(Cc2ccccc2)cc1	-6.56% (inactive)	–
CCCn1cc[n+](C)c1C	12.2% [at 95.3 µM] (inactive)	–
Clc1cc(Cl)c(Cl)nc1Cl	-1.76% (inactive)	–
CN(C)C(=O)Oc1cccc([N+](C)(C)C)c1	18.8% (inactive)	–
c1ccc2sc(SN3CCOCC3)nc2c1	13.6% (inactive)	–
